Screening data: PubChem BioAssay, National Center for Advancing Translational Sciences (NCATS)
SMN2 splice enh: enhancers of SMN2 splice variant expression; HEK293 SMN2-luciferase splicing reporter, luminescence, 30-36 h; Potency, µM (doses to about 46.1 µM), without a hit: at the highest dose activity change, positive = activation, usual class: activators; 210,000 compounds, 2.8% hits; note: % of control where 0% means no effect; nearly all actives have a fitted effect of over 55% in size
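qHTS luciferase splicing reporter: luminescence rises when SMN2 exon 7 is included in transfected HEK293 cells. Compound exposure lasted 30-36 h at 37C, with 4.5 mM final sodium butyrate as control, followed by a ONE-Glo read.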
NPC1 prom act: activates the NPC1 promoter; Huh7 NPC1 promoter luciferase reporter, 24 h; Potency, µM (highest dose often 9.22 µM), for the others: at the highest dose activation, actives largely listed as activators; 320,000 compounds, 2.4% hits; AID 485313; note: % of control where 0% means no effect; nearly all actives have a fitted effect of over 60% in size
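Luminescence read-out of NPC1 promoter-driven luciferase in stably transfected Huh7 cells; compounds delivered in DMSO and left 24 h at 37C, 5% CO2, qHTS titration format.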
Rab9 prom act: activates the Rab9 promoter | Huh7 Rab9 promoter-luciferase reporter, luminescence, 24 h | Potency, µM (highest dose often 9.22 µM), inactives show top-dose activation, negative = inhibition, most hits filed as activators | 320,000 compounds, 2.8% hits | AID 485297; note: % of control where 0% means no effect; nearly all actives have a fitted effect of over 60% in size
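Cells were plated at 1500 per well in reduced-serum medium with 10% FBS and left 2 h. Compound in DMSO was then added for 24 h at 37 °C. Reporter signal was read by luminescence after 10 min with luciferase detection reagent.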
ELG1 genotoxic: inducers of genotoxicity in HEK293T ELG1-luciferase cells | HEK293T ELG1-luciferase reporter, luminescence, 16 h | Potency, µM (doses to about 46 µM), inactives show top-dose activity change, positive = activation, usual class: activators | 330,000 compounds, 1.3% hits; note: % of control where 0% means no effect; nearly all actives have a fitted effect of over 60% in size
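ELG1-luciferase HEK293T cells, 2,000/well; compound pinned in; 16 hr, 37 °C, 5% CO2; ONE-Glo, 30 min RT; luminescence on CCD imager.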
FLuc modulator: inhibits or activates purified firefly luciferase, miR-21 counter-screen; purified FLuc, Km substrates, luminescence inhibition; 360,000 compounds, 6.9% hits; AID 588342; P08659; Potency, µM (doses to about 57.5 µM), inactives show at the top dose activity change, negative = inhibition, usual class: inhibitors;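 note: plate controls were vehicle for no effect and reference inhibitor for full effect; nearly all actives have a fitted effect of over 55% in size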
Target sequence (P08659 whole entry, looked up): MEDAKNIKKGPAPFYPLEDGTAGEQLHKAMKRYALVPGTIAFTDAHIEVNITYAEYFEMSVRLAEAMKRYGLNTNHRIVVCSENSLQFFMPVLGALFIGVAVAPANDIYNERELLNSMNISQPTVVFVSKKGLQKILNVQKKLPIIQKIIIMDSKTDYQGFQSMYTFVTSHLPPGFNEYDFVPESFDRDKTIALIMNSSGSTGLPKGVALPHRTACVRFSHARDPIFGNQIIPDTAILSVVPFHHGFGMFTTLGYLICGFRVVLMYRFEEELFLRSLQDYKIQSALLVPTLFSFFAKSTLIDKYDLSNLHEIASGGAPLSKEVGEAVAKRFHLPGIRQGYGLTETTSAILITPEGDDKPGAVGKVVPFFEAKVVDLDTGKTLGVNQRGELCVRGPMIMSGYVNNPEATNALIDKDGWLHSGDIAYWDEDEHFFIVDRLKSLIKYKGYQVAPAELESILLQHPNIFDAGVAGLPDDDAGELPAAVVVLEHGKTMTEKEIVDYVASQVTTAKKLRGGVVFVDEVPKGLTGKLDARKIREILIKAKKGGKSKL
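Biochemical qHTS of compounds, final roughly 60 µM downward over six points, against 10 nM purified firefly luciferase using Km concentrations of substrates (10 uM D-luciferin, 10 uM ATP) in Tris acetate pH 7.5 buffer; luminescence output.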
An asterisk follows results filed as active; ? = inconclusive; . = no result shown; [ ] = another dose, or the depositor's remark. Most compounds without a hit are left out; they make up all but 7.5% or so of the library. Calls come from the whole dose curve; as a rule, active = well fitted curve in the direction sought with a large enough effect; inconclusive = small, poorly fitted or top-dose-only effect, or another doubt; inactive = no such curve, though single readings can be large; an effect the other way counts as inactive or inconclusive. Potency is the fitted concentration of half-maximal effect.

SMILES	SMN2 splice enh	NPC1 prom act	Rab9 prom act	ELG1 genotoxic	FLuc modulator
CC(C)(C)c1ccc(C(=O)O/N=C(\N)c2ccccn2)cc1	.	-25%	-24%	-5%	0.24µM*
CCCCC(=O)Nc1cc(-c2nc3cccnc3s2)ccc1C	.	.	.	.	-10%
Cc1cccc(NC(=O)[C@@H](NC(=O)[C@@H]2Cc3ccccc3CN2)C(C)C)c1	.	2%	-1%	4%	3%
COC(=O)[C@@]1(Cc2ccccc2)[C@H]2c3cc(C(=O)N4CCCC4)n(C)c3C[C@H]2CN1C(=O)c1ccccc1	2%	.	.	.	.
CCCC(=O)Nc1cc(=O)n(C)c(=O)n1C	-20%	-1%	4%	1%	0%
O=C(/C=C/c1ccco1)Nc1ccc2c(c1)OCCO2	8.9µM*	2.2µM*	0.63µM*	-5%	1.9µM*
COc1cccc(/C=C2\SC(=O)N(CC(=O)NC3C=CS(=O)(=O)C3)C2=O)c1 (stereo not given)	.	-4%	6%	-7%	27µM*
COc1ccc(/C=C/C(=O)Nc2ccc(OC)cc2[N+](=O)[O-])cc1	2%	-3%	1%	5%	-3%
CC(=O)Nc1cccc(-c2csc(Nc3ccccn3)n2)c1	11µM*	1.3µM*	1.1µM*	?	1.5µM*
Cn1c(-c2nnn(-c3ccc(F)cc3)n2)cc2ccccc21	.	?	4µM*	5.2µM*	1.3µM*
CC1(C)NC(=O)N(CCCCOc2ccccc2[N+](=O)[O-])C1=O	11%	0%	0%	-2%	-1%
O=S(=O)(Nc1cc(Sc2ncn[nH]2)c(O)c2ccccc12)c1ccccc1	-113%	3%	1%	-13%	11µM*
Cc1cc(Nc2cccc(Cl)c2)nc2ccc(NC(=O)Cc3ccc(Cl)cc3)cc12	.	.	.	.	-2%
O=C(Nc1ccc2ncccc2c1)c1ccccc1Br	.	?	2.8µM*	6.5µM*	12µM*
COc1cccc(C(=O)Nc2ccc(NC(=O)C3CC3)cn2)c1	43%	2µM*	3.2µM*	?	7.6µM*
CCOC(=O)Cc1csc(NC(=O)c2csc(C)c2)n1	-8%	11%	0%	?	?
Cc1[nH]n(-c2ccccc2)c(=O)c1/C=N/NC(=O)c1cccc(F)c1	.	-32%	-39%	?	9.5µM*
O=C(O)c1ccccc1-c1noc(-c2ccccc2F)n1	.	3.5µM*	2µM*	.	9.5µM*
COc1ccc(Nc2nc(N)nc(CCl)n2)cc1	.	.	-48%	?	6µM*
COCC(=O)NCCc1ccc(S(N)(=O)=O)cc1	2%	1%	3%	-1%	2%
Cc1ccc(NC(=O)Nc2ccon2)cc1	.	25%	?	14%	?
O=C(CN1C(=O)NC2(CCOc3ccccc32)C1=O)Nc1ccc(F)c(F)c1F (stereo not given)	22%	-1%	-1%	-4%	1%
COc1c(C)cccc1C(=O)Nc1ccc(OCC(=O)N2CCOCC2)cc1C	.	-10%	-20%	16%	13µM*
CCC1CCc2c(sc(NC(=O)c3cccnc3)c2C(N)=O)C1 (stereo not given)	19%	22%	?	?	?
Cc1ccc(CO/N=C/c2c(O)cc(C)oc2=O)cc1	-1%	-5%	-5%	1%	?
SMILES	SMN2 splice enh	NPC1 prom act	Rab9 prom act	ELG1 genotoxic	FLuc modulator
Cc1ccc(S(=O)(=O)N2CCOCC2)c(C)c1NS(C)(=O)=O	-10%	0%	-3%	2%	0%
CCc1ccc(C(=O)COC(=O)c2ccccc2OC)cc1	.	2.2µM*	3.2µM*	?	0.48µM*
COc1cc(C(c2c(C)[nH][nH]c2=O)c2c(C)[nH][nH]c2=O)cc([N+](=O)[O-])c1O	-21%	-1%	-1%	-2%	-13%
NC(=O)c1c(NC(=O)c2noc3c2CCCC3)sc2c1CCCC2	14µM*	.	.	.	?
CCOC(=O)c1nn(-c2ccc(OCC)cc2)c2nc(CC(C)C)c(C#N)c(=O)n12	-9%	-2%	-4%	-1%	1%
CC(=O)Nc1nc2c(s1)C(=O)NCCC2	1%	-2%	-4%	-1%	2%
CCN(CC)c1ccc2nc3ccccc3[n+](CC)c2c1	.	-45%	-48%	-35%	15µM*
O=C(CSc1nc(=O)n2ccccc2n1)N1N=C(c2cccs2)CC1c1ccc(F)cc1 (stereo not given)	.	-1%	1%	6%	-1%
O=C(CNS(=O)(=O)c1ccc2ccccc2c1)NCCc1ccccn1	-5%	-5%	-2%	-1%	5%
O=c1c(=NNc2ccccc2Cl)c(=O)c2ccccc12	-15%	3.2µM*	?	?	0.076µM*
CCC(=O)Nc1cccc(-c2ccc(N3CCN(C)CC3)nn2)c1	.	2.5µM*	?	?	6.7µM*
COc1ccccc1Nc1nc(N)nc(-c2cc3ccccc3o2)n1	?	10%	27%	?	?
Cc1ccc(CSc2nc3cccnc3n2Cc2ccc(C(=O)NC3CCCCC3)cc2)cc1	.	.	.	.	0.34µM*
O=C1c2ccccc2C(=O)c2c(O)ccc(O)c21	-3%	.	.	.	.
COc1cc(NC(=O)c2c(OC)cccc2OC)ccc1NC(=O)c1cc2ccccc2o1	.	?	?	15µM*	?
Cc1noc(-c2ccc(NCc3ccccc3)c([N+](=O)[O-])c2)n1	.	.	.	.	-16%
O=C(Nc1onc2c1CCCC2)c1ccccc1	?	.	.	.	4.8µM*
O=C(Nc1c(F)cc(F)cc1Br)c1cc(-c2ccco2)on1	-5%	3%	16%	2%	-6%
COc1cc(-c2nc3cnccc3n2C)cc(OC)c1OC	8%	-1%	1%	3%	0%
Cc1ccc2nc(-c3ccc(Cl)c(NC(=O)c4ccc5c(c4)OCCO5)c3)oc2c1	-34%	.	.	.	11µM*
Cc1ccnc(NS(=O)(=O)c2ccc(NC(=O)c3cc(-c4ccccc4)nc4ccccc34)cc2)n1	28%	-1%	-3%	3%	?
Cc1ccc(-c2nn(-c3ccccc3)cc2/C=N/NC(=O)c2ccncc2)o1	14µM*	-4%	2%	?	12µM*
COc1cc(/C=c2\sc3nc(-c4ccncc4)nn3c2=O)ccc1OC(C)=O	12%	0%	-3%	4%	2.7µM*
O=c1c([N+](=O)[O-])c(N2CCOCC2)c2ccccc2n1Cc1ccccc1	.	-5%	-7%	-5%	-3%
CCCCN1C(=O)/C(=C2\SC(N3CCCCC3)=NC2=O)c2ccccc21	?	1.4µM*	1.8µM*	?	2.1µM*
